SARS PLP yeast: inhibitors of SARS-CoV papain-like protease in yeast | S. cerevisiae expressing SARS-CoV PLpro, growth rescue | Potency, µM (highest dose often 32.9 µM), for inactives: at the highest dose activity, positive = growth rescue, most hits filed as activators | hit rate 0.19% among 330,000 | AID 485353; calls by dose curve; further: 0% is about no effect; nearly all actives have a fitted effect of over 55% in size
Pf growth 48h: P. falciparum growth inhibition at 48 hours (one generation); P. falciparum luciferase growth in erythrocytes, 48 h; Potency, µM (highest dose often 28.7 µM), for the others: at the top dose activity change, negative = inhibition, hits mostly inhibitors; hit rate 5.9% among 310,000; further: on the % scale 0 is the no-effect control and ±100 the full control effect
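Compounds are pin-transferred into medium, infected erythrocytes (2% hematocrit, 0.1% parasitemia final) are added, and plates sit one parasite generation at 37 C in 5% CO2. Detection reagent is then added and luminescence measured.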
Pf growth 96h: inhibits malaria parasite growth, 96 h | P. falciparum luciferase reporter growth, 96 h | Potency, µM (highest dose often 28.7 µM), for the others: at the highest dose activity change, negative = inhibition, actives largely listed as inhibitors | hit rate 6.9% among 320,000; further: on the % scale 0 is the no-effect control and ±100 the full control effect
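P. falciparum expressing integrated firefly luciferase, in erythrocytes at 2% hematocrit, 0.05% parasitemia, incubated with compounds 96 h at 37 C, 5% CO2. Growth inhibition read as loss of luminescence; two-generation exposure targets delayed-death apicoplast inhibitors.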
AmpC inh detg: inhibitors of E. coli AmpC beta-lactamase with detergent | Potency, µM (top dose mostly 114 µM), inactives show top-dose activity change, negative = inhibition, most hits filed as inhibitors | AmpC hydrolysis of nitrocefin, absorbance 480 nm, 0.01% Triton | P00811 | hit rate 0.041% among 370,000;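 further: 0% = no-compound wells and -100% = no-enzyme wells; nearly all actives have a fitted effect of over 25% in size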
Target sequence (P00811 whole entry, looked up): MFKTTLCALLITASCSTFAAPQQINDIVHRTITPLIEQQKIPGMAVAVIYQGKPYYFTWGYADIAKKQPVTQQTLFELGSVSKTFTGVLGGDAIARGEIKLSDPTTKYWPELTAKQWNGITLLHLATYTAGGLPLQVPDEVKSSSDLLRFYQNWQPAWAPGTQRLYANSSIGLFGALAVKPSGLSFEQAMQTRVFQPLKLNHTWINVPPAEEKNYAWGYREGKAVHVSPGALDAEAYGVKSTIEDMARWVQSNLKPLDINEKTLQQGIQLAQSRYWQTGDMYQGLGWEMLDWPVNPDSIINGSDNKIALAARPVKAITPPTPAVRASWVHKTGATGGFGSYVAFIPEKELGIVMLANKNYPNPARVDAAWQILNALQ
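20 mM phosphate pH 7.0 + 0.01% (detergent screen) or 0.0001% Triton X-100; 5.3 nM AmpC reagent; cpd preinc 15 min RT; nitrocefin (800 uM stock) to start; A480 q20 s × 4 min; Activity was normalised to no-enzyme and no-compound control wells.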
Sm TGR inh: S. mansoni TGR enzyme inhibition. Q962Y6. purified TGR, DTNB reduction, TNB absorbance 405 nm. Potency, µM (doses to about 114 µM), inactives show at the top dose activity change, negative = inhibition, usual class: inhibitors. hit rate 3% among 360,000. AID 485364; further: on the % scale 0 is the no-effect control and ±100 the full control effect; nearly all actives have a fitted effect of over 60% in size
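First, TGR (20 nM dispensed) and NADPH were mixed with compound. Second, a 15 min room-temperature incubation followed. Third, further NADPH and then DTNB were added to start the reaction. Finally, TNB absorbance was monitored kinetically.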
AmpC no deterg: inhibitors of E. coli AmpC beta-lactamase without detergent; P00811; Potency, µM (titrated, usually from 57.1 µM), for the others: top-dose activity change, negative = inhibition, hits mostly inhibitors; hit rate 0.52% among 330,000; AmpC nitrocefin hydrolysis, absorbance 480 nm, 0.0001% Triton;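 further: plate controls were no compound for no effect and no enzyme for full effect; nearly all actives have a fitted effect of over 20% in size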
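AmpC (5.3 nM in the dispensed reagent) in 20 mM phosphate pH 7.0 with 0.01% (detergent screen) or 0.0001% Triton X-100 was preincubated with compounds for 15 min at room temperature. Nitrocefin was then added from an 800 uM solution, and hydrolysis was followed at 480 nm.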
Starred values were filed as active, the others as inactive; ? = inconclusive; · = no result shown. A selection: hits, their analogues and other compounds. The true share with any hit is near 12%. Unless noted, the call rests on the fitted dose curve; in most records, active means well fitted curve in the direction sought with a large enough effect; inconclusive means small, poorly fitted or top-dose-only effect, or another doubt; inactive means no such curve, though single readings can be large; an effect the other way counts as inactive or inconclusive. Potency means the concentration at half of the fitted maximal effect.

SMILES	SARS PLP yeast	Pf growth 48h	Pf growth 96h	AmpC inh detg	Sm TGR inh	AmpC no deterg
CCOC(=O)c1ccc(C(=O)OCC)c(NC(=S)Nc2ccc([N+](=O)[O-])cc2OC)c1	-16%	34%	2.9µM*	?	-15%	-41%
CCOc1cccc(N2C(=O)/C(=C/c3ccco3)C(=O)NC2=S)c1	-3%	-15%	-21%	?	?	-27%
Cn1c(SCC(=O)NC(=O)NCc2ccccc2)nnc1C(F)(F)F	-2%	-3%	-8%	7%	-7%	-15%
CCSc1nnc(NC(=O)NC(CC)(C(F)(F)F)C(F)(F)F)s1	-10%	12µM*	?	-2%	-6%	-28%
O=C1C2C3C=CC(C3)C2C(=O)N1c1cccc2cccnc12 (stereo unspecified)	-1%	0%	5.9µM*	-21%	9%	-14%
CC1CCCCN1Cc1c(O)ccc2c(=O)c(-c3ccc(Cl)cc3)coc12 (stereo unspecified)	-2%	10µM*	45%	?	7%	5%
FC(F)(F)c1cc(-c2ccco2)nc(NCc2ccccc2)n1	-17%	?	?	3%	18µM*	-20%
CCOC(=O)C1=C[C@]2(CC)CCCN3CCc4c(n1c1ccccc41)[C@@H]32	1%	5.2µM*	3.7µM*	1%	?	6%
CCCCNCC(O)(c1ccc(Cl)cc1)c1ccc(Cl)cc1	0%	13µM*	2.3µM*	-13%	0%	17%
CS(=O)(=O)N(Cc1cccc(CN(C(C(=O)O)c2ccccc2)S(C)(=O)=O)c1)C(C(=O)O)c1ccccc1 (stereo unspecified)	11%	16%	-8%	-10%	5µM*	-26%
O=C(CCCN1C(=O)c2cccc3cccc(c23)C1=O)N1CCN(c2ccccc2O)CC1	-7%	?	?	?	-3%	64%
COc1cc(C(=O)NCCC(c2ccccc2)c2ccccc2)cc(OC)c1OC	-6%	?	-28%	-18%	?	69%
Cc1ccc(NC(=O)CSc2cn(CC(=O)N3CCOCC3)c3ccccc23)cc1Cl	·	·	·	-6%	4%	·
CC(C)Sc1nc(NCc2ccco2)c2c3c(sc2n1)COC(C)(C)C3	-10%	?	?	?	22µM*	30%
COc1ccc(OCCOC(=O)c2ccc(F)c(S(=O)(=O)N3CCOCC3)c2)cc1	-3%	?	?	-7%	3%	5%
O=C(O)CSc1ncnc2c1oc1ccccc12	2%	46%	0%	5%	8%	-8%
Cc1n[nH]c(C)c1S(=O)(=O)N(CC(=O)NCc1ccccc1Cl)c1ccc(C(C)C)cc1	·	·	·	0%	1%	·
CCOC(=O)NC(c1ccc(C(C)C)cc1)C(Cl)(Cl)Cl (stereo unspecified)	-53%	?	?	-3%	-16%	-29%
CCN1CCN(c2nc3c(C)cccn3c(=O)c2C=C(C#N)C#N)CC1	1%	15%	1%	-5%	1%	-21%
C=CCN1C(=O)c2ccccc2NC1c1cc(Br)cs1 (stereo unspecified)	1%	10µM*	?	-12%	-2%	-41%
Cc1ccc(NC(=O)C2CCCN(S(=O)(=O)c3cccc4cccnc34)C2)cc1 (stereo unspecified)	2%	?	?	-1%	5%	-16%
CCCCCc1cc(=O)oc2c(C(CCN3CCCC3)c3ccc(N(C)C)cc3)c(OC)cc(OC)c12 (stereo unspecified)	0%	?	9.3µM*	-5%	-25%	206%
Cc1ccc(C2CC(=O)N3CN(c4ccc(Br)cc4)CSC3=C2C#N)o1 (stereo unspecified)	0%	·	4.7µM*	3%	28µM*	-40%
COc1ccccc1C(=O)Nc1ccnn1C1CCN(C/C=C/c2ccc(F)cc2)CC1	-2%	12µM*	-13%	-11%	-19%	180%
Cc1ccc(C)c(NC(=S)NC(NC(=O)OCc2ccccc2)C(Cl)(Cl)Cl)c1 (stereo unspecified)	-14%	?	9.3µM*	-18%	-22%	-28%
SMILES	SARS PLP yeast	Pf growth 48h	Pf growth 96h	AmpC inh detg	Sm TGR inh	AmpC no deterg
CSc1nc(S(=O)(=O)c2ccc(C)cc2)c(Cl)s1	-1%	12µM*	?	1%	2%	-3%
O=[N+]([O-])c1cccnc1N1CCCCC1	-7%	20%	112%	-4%	0%	4%
Cc1cc(C(=O)Nc2cccc3ccccc23)n(-c2ccccc2)n1	-3%	-13%	3.3µM*	-7%	-5%	-3%
Cc1nn(-c2ccccc2)c(C)c1/C=N/NC(=O)c1cc(C23CC4CC(CC(C4)C2)C3)[nH]n1	-4%	3.3µM*	2.1µM*	5%	-1%	-11%
CCCC(=O)Oc1c(Sc2ccc(C)cc2)c(C)nn1-c1ccccc1	·	·	·	0%	5%	·
COC(=O)C1CCN(C(=O)CSc2nnc(-c3ccncc3)o2)CC1	5%	13%	5.2µM*	-9%	2%	-14%
C#CCOCCOCCOCCNc1nc(N2CCN(C(=O)[C@H]([C@@H](C)CC)n3cc([C@@H](N)Cc4ccc(O)cc4)nn3)CC2)nc(N2CCN(C(=O)[C@H](CCCCN)n3cc([C@@H](N)CC(C)C)nn3)CC2)n1	-1%	38%	24%	6%	13µM*	213%
Cc1[nH][nH]c(=O)c1/C=N/N1CCOCC1	2%	?	?	?	0%	-8%
Cc1ccc(Cl)cc1NC(=O)Cn1c(=O)oc2cc(S(=O)(=O)N3CCCCCC3)ccc21	·	·	·	9%	8%	·
CC1CC(C)CN(CCCNC(=O)CCNC(=O)Cn2ccc3ccccc3c2=O)C1 (stereo unspecified)	-6%	·	5.2µM*	3%	12%	4%
O=S(=O)(/N=C/c1c(O)ccc2ccccc12)c1ccccc1	6%	0%	0%	3%	40µM*	-25%
Cc1cccc(C)c1NC(=O)CSc1nc2ncccc2o1	·	·	·	18%	0%	·
O=c1c2c([nH]c3ccccc13)CCCCCC2	-3%	?	3%	-9%	-5%	-12%
CCOc1ccc(NS(=O)(=O)c2ccc3c(c2)N(C(C)=O)CCS3)cc1	?	?	-23%	-4%	-2%	-4%
O=C(CN1C(=O)/C(=C/c2ccco2)SC1=S)Nc1ccc(C(=O)O)c(O)c1	?	16%	?	-6%	14µM*	-42%
